For 56 molecules, inhibition results are on record in PubChem BioAssay AID504634 (The Scripps Research Institute Molecular Screening Center, 2011).

In all, about 340,000 compounds went through this assay and about 280 (0.082%) were called active. The sample holds actives, similar compounds and a random draw of the others, so the mix is not that of the screen. A number with no mark means an inactive call. No stated cut-off is given here; in the data, active means inhibition mostly above about 23% (no sharp cut-off); inactive means mostly below about 18%.

Sequence of 5-hydroxytryptamine receptor 5A (Homo sapiens) (P47898 whole entry, looked up): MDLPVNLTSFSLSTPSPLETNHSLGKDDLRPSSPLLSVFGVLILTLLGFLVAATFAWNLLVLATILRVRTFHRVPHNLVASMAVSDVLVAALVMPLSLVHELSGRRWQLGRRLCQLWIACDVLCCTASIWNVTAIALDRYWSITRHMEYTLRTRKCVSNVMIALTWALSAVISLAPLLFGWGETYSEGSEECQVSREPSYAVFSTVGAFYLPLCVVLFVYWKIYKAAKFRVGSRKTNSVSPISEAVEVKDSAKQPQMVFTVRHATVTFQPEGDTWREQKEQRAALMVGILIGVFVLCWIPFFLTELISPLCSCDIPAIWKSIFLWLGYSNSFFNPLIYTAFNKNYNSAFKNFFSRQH

This assay addresses 5-hydroxytryptamine receptor 5A (Homo sapiens) (UniProt P47898). As to the kind of experiment: inverse agonism at human 5-HT5A receptor – cell-based, luminescence, full-deck HTS, counter-screen for OPRM1-OPRD1 heterodimer inverse agonist project, primary screen (AID 504634).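 Further: 0% = cells with DMSO and 100% = no-cell wells with DMSO.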 The following applies: HTR5A cell line, at 9.3 µM, active compounds read high. On the technique in general: A counterscreen serves to expose hits that act by an unwanted route or on another target.
What is called inhibition is the relative decrease from the control value, in per cent. Turning to `COc1ccc(S(=O)(=O)N2CCc3ccccc32)cc1C(=O)Nc1cc(S(C)(=O)=O)ccc1Cl`, the inhibition is -6.04%. Under `CSCCC(NC(=O)COc1ccccc1)C(=O)OCc1ccc(Cl)cc1` (stereo unspecified) stands -5.68%; under `CN(CCO)S(=O)(=O)c1ccc2c(c1)C(=O)c1cc(S(=O)(=O)N(C)CCO)ccc1-2`, -0.05%. The result for `CCOc1ccc(CCNC(=O)CN2C(=O)NC3(CCc4ccccc43)C2=O)cc1OCC` (stereo unspecified) reads 16.7%.

As for `CN1CCN(C2=NCCO2)CC1`, the inhibition is 13.4%.

As to `COc1cc(N)c(Cl)cc1C(=O)OCC(=O)c1ccc2c(c1)NC(=O)CO2`, the inhibition is 10.7%. Under `O=C(CSc1nnc2ccc(-c3ccncc3)nn12)N1CCCCC1` stands -11.3%; under `CN(C)c1ccc(/C=C/C(=O)c2ccc(C(C)(C)C)cc2)cc1[N+](=O)[O-]`, -5.83%. Under `O=C(NCCC1CCCCN1S(=O)(=O)c1ccccc1)C(=O)NCC1CCCO1` (stereo unspecified) stands -11.3%; under `O=c1[nH]n2c(=O)c3c([nH]c2c1N=Nc1ccccc1)CCC3`, 17%.

Turning to `CCCCc1c(O)nc2n(c1=O)CCS2`, the inhibition was -25.6%. The result for `Cc1cc(-c2ccc(S(=O)(=O)N3CCN(c4cccc(C(F)(F)F)c4)CC3)s2)on1` reads -11.3%; that for `CCOc1cc(S(=O)(=O)NCc2ccc3c(c2)OCO3)ccc1F`, 18.6%; that for `CC(=O)c1ccc(N2CCN(C(=O)c3ccc(Cl)c(S(=O)(=O)NC4CC4)c3)CC2)c(F)c1`, -4.11%. Under `OC(COc1ccc2c(c1)CCC2)CN1CCN(c2cccc(Cl)c2)CC1` (stereo unspecified) stands -19.1%; under `COc1ccc(CNC(=O)C(c2ccc(O)cc2)N(Cc2ccco2)C(=O)c2snc(C(N)=O)c2N)cc1` (stereo unspecified), 3.12%.

On to `OCCN1CCN(CCO)C1=S`, for which the inhibition was 12.7%. The result for `C/C=C/C(=O)Nc1ccc(N2CCN(c3ccc(C(F)(F)F)cn3)CC2)nc1` reads -13%. Under `CCCCN(CC)C(=O)c1ccccc1Oc1ccccc1` stands 4.41%; under `COc1cc(C(=S)N2CCOCC2)cc(OC)c1OC(=O)c1cc([N+](=O)[O-])c(C)c([N+](=O)[O-])c1`, -9.45%; under `CC1(c2ccc3ccccc3c2)NC(=O)N(CC(N)=O)C1=O` (stereo unspecified), 1.06%. The result for `CC(=O)N1CCN(c2ccc(NCc3ccc(C(C)C)cc3)cc2)CC1` reads -28.6%; that for `Cc1cccc(C(=O)OC(C)CN2CCCC2)c1` (stereo unspecified), -16.4%; that for `O=S(=O)(Nc1ccc(-c2ccc(N3CCOCC3)nn2)cc1)c1cc(Cl)ccc1Cl`, -25.2%.

For `S=C(Nc1ccc(Br)cc1Cl)N1CCC2(CC1)OCCO2`, the inhibition was 2.4%.

As to `CC[C@H](C)[C@@H](C(=O)N1CCNCC1)n1cc([C@@H](N)Cc2ccc(O)cc2)nn1`, the inhibition is -7.48%. On to `COc1ccc(C#Cc2c(-c3ccc(OC)cc3)oc3ccc(-c4ccc5c(c4)OCO5)cc23)cc1`, for which the inhibition is 5.51%. Under `O=c1[nH]nc(Cc2ccccn2)c2ccccc12` stands 34.8%; under `O=[N+]([O-])/C=C/c1ccc2c(ccn2Cc2ccccc2)c1`, 29.1%; under `COc1cc(C(=O)NNC(=O)CN2C(=O)NC3(CCCC3)C2=O)cc(OC)c1OC`, 5.64%. Consider `CC(C)CCN1CCN(C/C=C/c2ccco2)CC1CCO` (stereo unspecified), for which the inhibition is -0.83%.

For the molecule `Cc1cc(NC(=O)CCN2CCN(Cc3ccccc3)CC2)ccc1Br`, the inhibition was -5.24%. The result for `O=C(NCc1ccc(F)cc1)C1CCC(CNc2c(N3CCOCC3)c(=O)c2=O)CC1` (stereo unspecified) reads 4.62%; that for `Cc1cc(NC(=O)CSC2=NS(=O)(=O)c3cc(Cl)ccc3N2)no1`, 6.86%. The result for `CC(C)(C)c1ccc(S(=O)(=O)N2CCN(C(=O)c3ccc4c(c3)C(=O)N(Cc3ccncc3)C4=O)CC2)cc1` reads 5.4%. Consider `CC(=O)c1cccc(OCc2cc(C(=O)NC(C)Cc3cccnc3)no2)c1` (stereo unspecified), for which the inhibition is -3.71%. In the case of `CCc1ccc(CCC(=O)Nc2ccc(S(N)(=O)=O)cc2)o1`, the inhibition was -4.51%. Under `COCCCNS(=O)(=O)c1cccc(S(=O)(=O)c2cccc(S(=O)(=O)NCCCOC)c2)c1` stands -5.56%; under `CCc1ccc(NC(=O)CCNS(=O)(=O)c2cccs2)cc1`, -3.72%; under `COc1ccc(N(CC(=O)NC2CCCCC2)S(=O)(=O)c2c(C)[nH]c(=O)[nH]c2=O)cc1`, 1.68%.

Take `CCOc1ncccc1C(=O)N(CC)CC(=O)Nc1ccc(NC(C)=O)cc1`: the inhibition was -12.8%. With `Cc1cccn2c(=O)c(C=O)c(Nc3ccc(S(N)(=O)=O)cc3)nc12`, the inhibition is -18.2%. Under `O=P(O)(CP(=O)(c1ccccc1)c1ccccc1)c1ccccc1` stands 4.79%. `O=c1ccc2c(-c3ccccc3S(=O)(=O)O)c3ccc(O)c(O)c3oc-2c1O`: the inhibition is 24.5% (active). `COc1ccc(-c2nnc(SCC(=O)NC3CCCCC3)o2)cc1OC`: the inhibition is 0.53%. The result for `O=C(O)c1ccc(-n2nc(-c3ccccc3)c3ccccc3c2=O)cc1` reads 0.76%; that for `CC[C@]1(C(=O)OC)[C@H]2C(=O)N(Cc3ccccc3)C(=O)[C@H]2[C@H]2CN=C(SCc3ccc(Cl)cc3)N21`, 4.46%. With `Cc1noc(C)c1NC(=O)Nc1ccc2c(c1)C(=O)N([C@H](C)CO)C[C@H](C)[C@@H](CN(C)C(=O)Nc1ccccc1)O2`, the inhibition is -10%.

As for `Cc1ccccc1-c1n[nH]c(=S)n1/N=C/c1ccc(-c2ccccc2Br)o1`, the inhibition is 4.19%. Under `CCC1Nc2ncnc(N3CCN(c4ccccc4)CC3)c2N(Cc2ccc(Cl)cc2)C1=O` (stereo unspecified) stands 72% (active).

As for `Cc1nn(CCCC(=O)NCc2ccccc2Cl)c(=O)c2nccn12`, the inhibition was -28.5%.

`CC1(C)CC(=O)C(C2c3ccccc3S(=O)(=O)c3ccccc32)C(=O)C1`: the inhibition is -6.15%.

Regarding `O=C1c2ccccc2[C@@H]2C[C@@H](O)[C@H](Nc3ccccc3Cl)CCN12`, the inhibition is -0.71%. The result for `Cc1sc2ncn(CC(=O)NCCCC(=O)N3CCN(c4ccccc4F)CC3)c(=O)c2c1C` reads 1.47%; that for `CCOC(=O)C1CCN(C(=O)Nc2cccc(OC)c2)CC1`, 17.6%.

On to `CCc1nc2ccccc2n(CCOCCOCCn2c(=O)c(CC)nc3ccccc32)c1=O`, for which the inhibition is -0.84%.
